Publication PMC7862700, “An all-to-all approach to the identification of sequence-specific readers for epigenetic DNA modifications on cytosine”

Experiments:
Assay in all cases: DAPPL (digital affinity profiling via proximity ligation, sequencing); 10 mM Tris-HCl pH 7.5, 50 mM NaCl, 1 mM DTT, 4% glycerol, room temperature, 30 min; GST-TFs on glutathione beads, 16-mer random dsDNA library, 0.1% formaldehyde crosslink after washing; high values mean tight binding
Conditions in all cases: protein: recombinant; tags: N-terminal GST; dsDNA, one strand shown
GABPA = target: T1, GABPA (Homo sapiens, UniProt Q06546 1-454)
T1 sequence: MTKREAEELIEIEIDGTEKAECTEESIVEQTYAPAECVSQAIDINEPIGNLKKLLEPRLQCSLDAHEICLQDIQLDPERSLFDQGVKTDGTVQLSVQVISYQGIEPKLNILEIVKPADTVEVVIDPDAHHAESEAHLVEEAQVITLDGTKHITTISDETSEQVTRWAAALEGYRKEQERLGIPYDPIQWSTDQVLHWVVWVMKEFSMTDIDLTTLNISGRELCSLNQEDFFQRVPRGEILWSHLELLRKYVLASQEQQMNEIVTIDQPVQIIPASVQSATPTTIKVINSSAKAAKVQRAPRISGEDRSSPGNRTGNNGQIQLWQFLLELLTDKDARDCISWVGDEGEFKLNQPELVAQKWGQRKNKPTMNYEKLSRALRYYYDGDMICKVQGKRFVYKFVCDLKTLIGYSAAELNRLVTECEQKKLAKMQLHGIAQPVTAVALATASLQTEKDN
In short: (§1)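 Sequencing on an Illumina NextSeq500 followed washing, crosslinking with 0.1% formaldehyde, proximity ligation (BsaI/T4 ligase, 1 h, 37 °C) and PCR amplification of pools that had been incubated for 30 min at room temperature with 200 nmole of a random double-stranded 16-mer DNA library in Tris/NaCl/DTT/glycerol buffer. Each pool held DNA-barcoded human transcription factors, expressed in yeast as GST fusions and captured on glutathione beads, plus a tag-only sample. Binding signal is a hexamer's read frequency for a factor divided by its frequency in the tag-only sample.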

ELF1 = ELF1 (Homo sapiens, UniProt P32519 1-619)
In short: as §1

ELK3 = target: T2, ELK3 (Homo sapiens, UniProt P41970 1-407)
T2 sequence: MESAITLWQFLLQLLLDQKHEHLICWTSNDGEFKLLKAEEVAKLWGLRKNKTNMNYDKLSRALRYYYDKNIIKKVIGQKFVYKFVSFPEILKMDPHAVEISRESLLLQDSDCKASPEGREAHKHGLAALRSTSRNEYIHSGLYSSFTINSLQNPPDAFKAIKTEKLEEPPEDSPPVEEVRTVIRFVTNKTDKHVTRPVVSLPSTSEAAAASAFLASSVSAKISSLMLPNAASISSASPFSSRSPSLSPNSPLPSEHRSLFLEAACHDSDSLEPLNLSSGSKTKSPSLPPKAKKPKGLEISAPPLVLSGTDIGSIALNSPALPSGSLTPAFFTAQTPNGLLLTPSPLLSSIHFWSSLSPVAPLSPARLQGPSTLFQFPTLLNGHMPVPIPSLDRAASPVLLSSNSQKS
In short: as §1

ELF4 = ELF4 (Homo sapiens, UniProt Q99607 1-663)
In short: as §1

ELK4 = target: T3, ELK4 (Homo sapiens, UniProt P28324-2 1-405)
T3 sequence: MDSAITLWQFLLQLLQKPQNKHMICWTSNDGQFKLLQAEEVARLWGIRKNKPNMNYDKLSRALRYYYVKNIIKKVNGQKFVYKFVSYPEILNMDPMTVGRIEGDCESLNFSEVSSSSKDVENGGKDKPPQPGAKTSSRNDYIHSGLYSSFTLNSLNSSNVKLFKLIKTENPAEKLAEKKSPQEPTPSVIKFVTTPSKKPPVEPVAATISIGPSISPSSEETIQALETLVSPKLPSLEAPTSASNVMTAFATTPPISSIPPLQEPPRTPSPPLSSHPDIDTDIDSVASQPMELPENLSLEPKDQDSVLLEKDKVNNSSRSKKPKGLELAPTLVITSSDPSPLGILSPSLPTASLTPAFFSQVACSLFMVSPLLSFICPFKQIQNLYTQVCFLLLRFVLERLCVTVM
In short: as §1

ETV2 = target: T4, ETV2 (Homo sapiens, UniProt O00321 1-342)
T4 sequence: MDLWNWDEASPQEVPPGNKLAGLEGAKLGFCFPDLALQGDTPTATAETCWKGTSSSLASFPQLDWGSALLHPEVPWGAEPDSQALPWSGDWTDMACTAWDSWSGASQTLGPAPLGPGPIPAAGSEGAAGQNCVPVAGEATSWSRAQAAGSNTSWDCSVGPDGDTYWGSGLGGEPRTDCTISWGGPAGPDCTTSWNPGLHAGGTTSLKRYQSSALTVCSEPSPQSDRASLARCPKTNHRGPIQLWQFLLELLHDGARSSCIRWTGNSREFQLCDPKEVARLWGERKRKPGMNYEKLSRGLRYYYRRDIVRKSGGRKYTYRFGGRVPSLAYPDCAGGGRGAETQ
In short: as §1

ERF = target: T5, ERF (Homo sapiens, UniProt P50548 1-548)
T5 sequence: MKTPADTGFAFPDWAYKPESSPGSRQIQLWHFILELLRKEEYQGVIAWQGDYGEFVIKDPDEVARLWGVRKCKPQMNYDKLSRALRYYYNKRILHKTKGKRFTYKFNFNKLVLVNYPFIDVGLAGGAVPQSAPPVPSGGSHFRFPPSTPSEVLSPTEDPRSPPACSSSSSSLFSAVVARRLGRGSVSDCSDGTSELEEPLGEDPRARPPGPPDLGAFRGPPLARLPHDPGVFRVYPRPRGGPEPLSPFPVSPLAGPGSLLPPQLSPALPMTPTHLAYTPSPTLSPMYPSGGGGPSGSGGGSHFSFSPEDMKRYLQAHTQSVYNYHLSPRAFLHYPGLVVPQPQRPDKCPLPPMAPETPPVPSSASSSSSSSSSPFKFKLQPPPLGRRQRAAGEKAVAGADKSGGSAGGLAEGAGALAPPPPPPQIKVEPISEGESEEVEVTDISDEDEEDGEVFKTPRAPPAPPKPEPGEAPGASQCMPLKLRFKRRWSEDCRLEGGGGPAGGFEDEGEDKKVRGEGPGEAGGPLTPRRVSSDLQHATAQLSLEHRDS
In short: as §1

SPIB = SPIB (Homo sapiens, UniProt Q01892 1-262)
In short: as §1

ELK1 = target: T6, ELK1 (Homo sapiens, UniProt P19419 1-428)
T6 sequence: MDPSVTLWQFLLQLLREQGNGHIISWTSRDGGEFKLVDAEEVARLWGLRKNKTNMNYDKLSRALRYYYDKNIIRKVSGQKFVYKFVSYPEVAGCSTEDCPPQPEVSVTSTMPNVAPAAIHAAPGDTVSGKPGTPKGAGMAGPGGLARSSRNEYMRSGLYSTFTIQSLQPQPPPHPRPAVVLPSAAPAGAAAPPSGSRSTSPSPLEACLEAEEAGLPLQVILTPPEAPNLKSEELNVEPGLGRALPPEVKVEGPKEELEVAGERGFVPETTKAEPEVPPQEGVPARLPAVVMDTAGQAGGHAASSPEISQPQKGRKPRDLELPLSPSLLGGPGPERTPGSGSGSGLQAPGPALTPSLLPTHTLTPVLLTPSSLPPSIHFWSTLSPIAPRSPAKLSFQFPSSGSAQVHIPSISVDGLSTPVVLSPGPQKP
In short: as §1

ERG = target: T7, ERG (Homo sapiens, UniProt P11308 1-479)
T7 sequence: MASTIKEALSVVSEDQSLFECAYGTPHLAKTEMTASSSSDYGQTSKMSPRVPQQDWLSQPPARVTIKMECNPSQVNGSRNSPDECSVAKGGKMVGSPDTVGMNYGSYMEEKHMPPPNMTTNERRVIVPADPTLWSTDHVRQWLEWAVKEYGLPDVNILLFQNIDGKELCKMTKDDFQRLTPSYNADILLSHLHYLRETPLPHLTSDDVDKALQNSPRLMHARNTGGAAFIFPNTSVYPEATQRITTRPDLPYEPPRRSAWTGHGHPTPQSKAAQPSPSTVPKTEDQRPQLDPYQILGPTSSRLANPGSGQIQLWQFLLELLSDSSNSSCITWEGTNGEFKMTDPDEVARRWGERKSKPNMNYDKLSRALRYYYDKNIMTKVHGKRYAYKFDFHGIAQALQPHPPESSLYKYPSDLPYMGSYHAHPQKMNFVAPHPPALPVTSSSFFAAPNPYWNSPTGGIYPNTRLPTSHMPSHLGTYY
In short: as §1

EHF = target: T8, EHF (Homo sapiens, UniProt Q9NZC4 1-300)
T8 sequence: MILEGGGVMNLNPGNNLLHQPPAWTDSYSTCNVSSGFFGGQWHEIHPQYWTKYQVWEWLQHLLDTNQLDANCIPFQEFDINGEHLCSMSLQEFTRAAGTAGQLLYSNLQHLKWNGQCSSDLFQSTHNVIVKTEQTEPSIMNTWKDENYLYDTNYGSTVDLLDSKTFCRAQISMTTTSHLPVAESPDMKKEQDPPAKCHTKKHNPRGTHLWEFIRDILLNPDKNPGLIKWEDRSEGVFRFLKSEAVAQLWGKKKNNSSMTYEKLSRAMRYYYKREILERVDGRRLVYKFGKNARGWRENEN
In short: as §1

SPI1 = SPI1 (Homo sapiens, UniProt P17947 1-270)
In short: as §1

FEV = target: T9, FEV (Homo sapiens, UniProt Q99581 1-238)
T9 sequence: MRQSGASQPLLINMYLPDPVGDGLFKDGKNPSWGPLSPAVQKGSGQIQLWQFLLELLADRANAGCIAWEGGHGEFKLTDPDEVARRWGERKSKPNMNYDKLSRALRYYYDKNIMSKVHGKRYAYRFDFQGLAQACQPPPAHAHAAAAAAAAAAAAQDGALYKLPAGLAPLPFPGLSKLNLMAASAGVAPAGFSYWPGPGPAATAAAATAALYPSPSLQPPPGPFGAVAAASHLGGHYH
In short: as §1

ETV1 = ETV1 (Homo sapiens, UniProt P50549 1-477)
In short: as §1

ETS2 = target: T10, ETS2 (Homo sapiens, UniProt P15036 1-469)
T10 sequence: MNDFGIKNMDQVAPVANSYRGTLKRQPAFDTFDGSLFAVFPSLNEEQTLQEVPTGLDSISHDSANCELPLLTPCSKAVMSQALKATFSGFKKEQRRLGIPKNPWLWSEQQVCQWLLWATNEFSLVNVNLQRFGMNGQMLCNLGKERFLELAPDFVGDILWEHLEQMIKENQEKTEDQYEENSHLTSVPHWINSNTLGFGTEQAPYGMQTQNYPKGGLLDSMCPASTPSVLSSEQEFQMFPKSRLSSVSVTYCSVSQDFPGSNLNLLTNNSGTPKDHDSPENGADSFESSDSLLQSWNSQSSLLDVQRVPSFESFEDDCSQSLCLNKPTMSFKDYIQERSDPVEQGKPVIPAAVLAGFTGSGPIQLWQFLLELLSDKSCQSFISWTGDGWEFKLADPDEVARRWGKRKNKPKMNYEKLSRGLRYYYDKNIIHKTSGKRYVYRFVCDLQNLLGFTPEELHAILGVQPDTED
In short: as §1

ETV3 = target: T11, ETV3 (Homo sapiens, UniProt P41162-2 1-143)
T11 sequence: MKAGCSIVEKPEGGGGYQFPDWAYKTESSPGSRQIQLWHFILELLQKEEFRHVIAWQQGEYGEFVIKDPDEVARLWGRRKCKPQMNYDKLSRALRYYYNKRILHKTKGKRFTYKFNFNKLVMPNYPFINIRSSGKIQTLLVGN
In short: as §1

ELF4, sequence (Q99607 whole entry): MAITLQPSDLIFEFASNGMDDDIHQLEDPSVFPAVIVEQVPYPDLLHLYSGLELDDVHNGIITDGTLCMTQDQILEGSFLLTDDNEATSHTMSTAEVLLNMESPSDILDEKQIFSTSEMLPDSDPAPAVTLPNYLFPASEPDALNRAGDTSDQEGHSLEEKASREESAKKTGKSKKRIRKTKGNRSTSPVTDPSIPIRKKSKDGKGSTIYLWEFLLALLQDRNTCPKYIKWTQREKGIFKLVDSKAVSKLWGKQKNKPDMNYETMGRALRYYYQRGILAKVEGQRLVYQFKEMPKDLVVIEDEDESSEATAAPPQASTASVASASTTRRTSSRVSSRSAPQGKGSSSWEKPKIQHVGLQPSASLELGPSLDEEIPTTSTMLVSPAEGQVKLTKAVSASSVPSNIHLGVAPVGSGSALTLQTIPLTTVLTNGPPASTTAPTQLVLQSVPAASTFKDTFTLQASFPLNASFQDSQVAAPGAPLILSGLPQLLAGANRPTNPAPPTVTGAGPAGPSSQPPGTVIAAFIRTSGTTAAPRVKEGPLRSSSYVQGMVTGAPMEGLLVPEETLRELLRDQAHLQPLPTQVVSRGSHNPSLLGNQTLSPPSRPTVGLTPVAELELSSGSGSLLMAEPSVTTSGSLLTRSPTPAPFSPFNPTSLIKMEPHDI
ELF1, sequence (P32519 whole entry): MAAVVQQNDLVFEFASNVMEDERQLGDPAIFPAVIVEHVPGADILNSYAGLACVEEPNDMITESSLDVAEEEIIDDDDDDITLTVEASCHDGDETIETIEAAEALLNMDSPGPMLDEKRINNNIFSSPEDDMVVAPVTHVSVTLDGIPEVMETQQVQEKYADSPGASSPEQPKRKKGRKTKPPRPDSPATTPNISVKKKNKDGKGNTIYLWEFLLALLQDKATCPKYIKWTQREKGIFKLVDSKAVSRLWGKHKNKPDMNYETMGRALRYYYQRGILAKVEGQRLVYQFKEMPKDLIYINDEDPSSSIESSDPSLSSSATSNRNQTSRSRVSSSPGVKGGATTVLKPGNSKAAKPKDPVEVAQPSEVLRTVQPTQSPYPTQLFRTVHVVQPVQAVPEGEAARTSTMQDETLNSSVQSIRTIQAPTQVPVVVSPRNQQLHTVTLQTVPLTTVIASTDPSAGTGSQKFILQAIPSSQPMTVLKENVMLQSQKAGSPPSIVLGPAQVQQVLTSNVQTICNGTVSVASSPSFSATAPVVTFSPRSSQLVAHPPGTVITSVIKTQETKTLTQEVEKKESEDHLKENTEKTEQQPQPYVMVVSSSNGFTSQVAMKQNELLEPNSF
ETV1, sequence (P50549 whole entry): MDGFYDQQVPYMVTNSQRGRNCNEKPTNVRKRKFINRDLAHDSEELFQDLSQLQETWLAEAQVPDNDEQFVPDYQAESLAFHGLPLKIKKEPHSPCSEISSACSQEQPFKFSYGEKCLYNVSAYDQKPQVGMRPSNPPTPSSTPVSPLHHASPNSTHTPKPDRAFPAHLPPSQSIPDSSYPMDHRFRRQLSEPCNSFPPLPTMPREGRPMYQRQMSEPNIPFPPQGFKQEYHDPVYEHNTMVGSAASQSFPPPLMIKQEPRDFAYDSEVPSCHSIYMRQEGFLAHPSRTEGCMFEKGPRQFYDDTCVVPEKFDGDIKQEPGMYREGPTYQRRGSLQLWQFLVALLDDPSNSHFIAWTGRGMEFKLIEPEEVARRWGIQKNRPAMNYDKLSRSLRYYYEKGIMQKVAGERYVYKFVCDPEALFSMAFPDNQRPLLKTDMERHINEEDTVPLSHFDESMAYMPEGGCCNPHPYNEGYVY
SPIB, sequence (Q01892 whole entry): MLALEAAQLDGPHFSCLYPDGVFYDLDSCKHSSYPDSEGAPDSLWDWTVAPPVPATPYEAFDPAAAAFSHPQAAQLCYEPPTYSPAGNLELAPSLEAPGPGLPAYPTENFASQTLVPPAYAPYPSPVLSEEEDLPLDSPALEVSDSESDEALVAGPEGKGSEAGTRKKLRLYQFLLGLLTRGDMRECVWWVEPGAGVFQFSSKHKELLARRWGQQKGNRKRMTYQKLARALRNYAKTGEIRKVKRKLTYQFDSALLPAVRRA

Sequence	binding signal (GABPA)	binding signal (ELF1)	binding signal (ELK3)	binding signal (ELF4)	binding signal (ELK4)	binding signal (ETV2)	binding signal (ERF)	binding signal (SPIB)	binding signal (ELK1)	binding signal (ERG)	binding signal (EHF)	binding signal (SPI1)	binding signal (FEV)	binding signal (ETV1)	binding signal (ETS2)	binding signal (ETV3)
CGCACC	1.03 fold enrichment (6-mer frequency, TF over GST control)	1.03 fold enrichment (6-mer frequency, TF over GST control)	1.05 fold enrichment (6-mer frequency, TF over GST control)	1.03 fold enrichment (6-mer frequency, TF over GST control)	1.13 fold enrichment (6-mer frequency, TF over GST control)	1.1 fold enrichment (6-mer frequency, TF over GST control)	1.01 fold enrichment (6-mer frequency, TF over GST control)									
GCAGCA		1.03 fold enrichment (6-mer frequency, TF over GST control)		1.01 fold enrichment (6-mer frequency, TF over GST control)		1.01 fold enrichment (6-mer frequency, TF over GST control)		1.02 fold enrichment (6-mer frequency, TF over GST control)								
CACCGC	1.06 fold enrichment (6-mer frequency, TF over GST control)	1.04 fold enrichment (6-mer frequency, TF over GST control)	1.06 fold enrichment (6-mer frequency, TF over GST control)	1.06 fold enrichment (6-mer frequency, TF over GST control)	1 fold enrichment (6-mer frequency, TF over GST control)		1.07 fold enrichment (6-mer frequency, TF over GST control)		1.01 fold enrichment (6-mer frequency, TF over GST control)	1.02 fold enrichment (6-mer frequency, TF over GST control)	1.08 fold enrichment (6-mer frequency, TF over GST control)	1.01 fold enrichment (6-mer frequency, TF over GST control)	1.04 fold enrichment (6-mer frequency, TF over GST control)	1 fold enrichment (6-mer frequency, TF over GST control)	1.05 fold enrichment (6-mer frequency, TF over GST control)	1.04 fold enrichment (6-mer frequency, TF over GST control)
